Measurements published in PubChem BioAssay AID1159580 (chemical genetic matrix, 2015).
Where “and” joins values, the source holds several entries; their conditions need not be identical. Identical values can stand only once. About 2,000 (36%) of roughly 5,500 compounds were called active. About 18% were inconclusive and are not listed. No stated cut-off is given here; in the data, active means normalized growth mostly below about 0.91 (no sharp cut-off); inconclusive means no clear call, values can overlap the other calls; inactive means mostly above about 0.92. Some of the results follow.

Experiment: chemical genetic growth profiling, strain panel (AID 1159580);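 further: tested at 20 µM; growth read once vehicle control cultures reached saturation at 30 °C; 1 = growth at the plate median or of vehicle wells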
Conditions: S. cerevisiae deletion strains, growth OD

Measured: normalized growth

CC1CCC2(OC1)OC1CC3C4CCC5C[C@@H](O)CCC5(C)C4=CCC3(C)C1[C@@H]2C (stereo partly drawn)
inactive: locus YAL021C, strain ccr4, stronger effect = lower value 1 | locus YAL026C, strain drs2, stronger effect = lower value 0.999 | locus YAL030W, strain snc1, stronger effect = lower value 1.02 | locus YBL061C, strain skt5, stronger effect = lower value 1.01 | locus YBR009C, strain hhf1, stronger effect = lower value 1.01 | locus YBR021W, strain FUR4, stronger effect = lower value 1.13 | locus YBR023C, strain chs3, stronger effect = lower value 1.01 | locus YBR171W, strain sec66, stronger effect = lower value 0.995 | locus YBR229C, strain ROT2, stronger effect = lower value 0.991 | locus YBR231C, strain swc5, stronger effect = lower value 0.997 | locus YBR279W, strain paf1, stronger effect = lower value 1 | locus YCL011C, strain gbp2, stronger effect = lower value 0.991 | locus YCL016C, strain dcc1, stronger effect = lower value 1 | locus YCL029C, strain bik1, stronger effect = lower value 0.972 | locus YCL069W, strain vba3, stronger effect = lower value 0.994 | locus YCR088W, strain abp1, stronger effect = lower value 1.01 | locus YDL005C, strain med2, stronger effect = lower value 1.02 | locus YDL035C, strain GPR1, stronger effect = lower value 1.01 | locus YDL040C, strain nat1, stronger effect = lower value 0.994 | locus YDL074C, strain BRE1, stronger effect = lower value 1.01 | locus YDL101C, strain DUN1, stronger effect = lower value 0.985 | locus YDL185W, strain tfp1, stronger effect = lower value 0.948 | locus YDL192W, strain arf1, stronger effect = lower value 0.985 | locus YDR001C, strain nth1, stronger effect = lower value 0.997 | locus YDR069C, strain doa4, stronger effect = lower value 1.01 | locus YDR101C, strain arx1, stronger effect = lower value 1.01 | locus YDR137W, strain rgp1, stronger effect = lower value 1.04 | locus YDR159W, strain sac3, stronger effect = lower value 1.01 | locus YDR162C, strain NBP2, stronger effect = lower value 1.01 | locus YDR195W, strain ref2 0.931 | locus YDR297W, strain sur2, stronger effect = lower value 0.998 | locus YDR318W, strain mcm21, stronger effect = lower value 0.979 | locus YDR334W, strain swr1, stronger effect = lower value 1.01 | locus YDR335W, strain msn5, stronger effect = lower value 1 | locus YDR388W, stronger effect = lower value 0.966 | locus YDR392W, strain spt3, stronger effect = lower value 0.994 | locus YDR502C, strain sam2, stronger effect = lower value 0.974 | locus YEL003W, strain gim4, stronger effect = lower value 1 | locus YEL037C, strain rad23, stronger effect = lower value 1 | locus YEL061C, strain CIN8 (second series), stronger effect = lower value 0.993 | locus YEL061C, strain CIN8, stronger effect = lower value 0.996 | locus YER015W, strain faa2, stronger effect = lower value 1 | locus YER016W, strain bim1, stronger effect = lower value 1 | locus YER110C, stronger effect = lower value 0.959 | locus YER111C, strain swi4, stronger effect = lower value 0.994 | locus YER155C, strain BEM2 (second series), stronger effect = lower value 0.994 | locus YER155C, strain BEM2, stronger effect = lower value 1.01 | locus YER167W, strain BCK2, stronger effect = lower value 1.01 | locus YFR010W, strain ubp6, stronger effect = lower value 1 | locus YGL078C, strain dbp3, stronger effect = lower value 0.948 | locus YGL086W, strain mad1, stronger effect = lower value 0.998 | locus YGL167C, strain pmr1, stronger effect = lower value 1.01 | locus YGL173C, strain kem1, stronger effect = lower value 1.01 | locus YGL227W, strain vid30, stronger effect = lower value 0.986 | locus YGL240W, strain doc1, stronger effect = lower value 1.01 | locus YGL248W, strain PDE1, stronger effect = lower value 0.999 | locus YGL253W, strain hxk2, stronger effect = lower value 0.99 | locus YGR135W, strain pre9, stronger effect = lower value 0.958 | locus YGR252W, strain gcn5, stronger effect = lower value 1.01 | locus YHR013C, strain ard1, stronger effect = lower value 0.998 | locus YHR027C, strain rpn1, stronger effect = lower value 0.989 | locus YHR030C, strain SLT2, stronger effect = lower value 0.972 and 1.02 | locus YHR079C, strain IRE1 (second series), stronger effect = lower value 0.983 | locus YHR079C, strain IRE1, stronger effect = lower value 1.01 | locus YHR094C, strain hxt1, stronger effect = lower value 0.973 | locus YHR129C, strain ARP1, stronger effect = lower value 0.998 | locus YHR142W, strain chs7, stronger effect = lower value 0.995 | locus YHR200W, strain rpn10, stronger effect = lower value 0.986 | locus YIL066C, strain RNR3, stronger effect = lower value 1 | locus YIL073C, strain SPO22, stronger effect = lower value 0.937 | locus YIL125W, strain kgd1, stronger effect = lower value 0.982 | locus YIR030C, strain dcg1, stronger effect = lower value 0.991 | locus YJL092W, strain hpr5, stronger effect = lower value 0.993 | locus YJL095W, strain BCK1 (second series), stronger effect = lower value 1.02 | locus YJL095W, strain BCK1, stronger effect = lower value 0.982 and 1.02 | locus YJL115W, strain asf1, stronger effect = lower value 0.986 | locus YJL129C, strain trk1, stronger effect = lower value 1.01 | locus YJL134W, strain LCB3, stronger effect = lower value 0.987 | locus YJL154C, strain vps35, stronger effect = lower value 1 | locus YJL164C, strain tpk1, stronger effect = lower value 1.01 | locus YJL166W, strain qcr8, stronger effect = lower value 1 | locus YJL168C, strain set2, stronger effect = lower value 0.984 | locus YJL187C, strain SWE1 (second series), stronger effect = lower value 0.986 | locus YJL187C, strain SWE1, stronger effect = lower value 1.01 | locus YJR043C, strain POL32, stronger effect = lower value 1.02 | locus YJR066W, strain TOR1, stronger effect = lower value 0.945 | locus YKL009W, strain mrt4, stronger effect = lower value 0.988 | locus YKL068W, stronger effect = lower value 0.97 | locus YKL085W, strain MDH1 (second series), stronger effect = lower value 0.978 | locus YKL085W, strain MDH1, stronger effect = lower value 0.978 | locus YKL160W, strain elf1, stronger effect = lower value 0.992 | locus YKL190W, strain CNB1, stronger effect = lower value 0.992 | locus YKR001C, strain vps1, stronger effect = lower value 0.983 | locus YKR026C, strain gcn3, stronger effect = lower value 1 | locus YKR091W, strain srl3, stronger effect = lower value 1.01 | locus YLL001W, strain dnm1, stronger effect = lower value 1.01 | locus YLL026W, stronger effect = lower value 0.992 | locus YLL041C, strain sdh2, stronger effect = lower value 0.992 | locus YLR027C, strain aat2, stronger effect = lower value 0.985 | locus YLR039C, strain RIC1, stronger effect = lower value 1.01 | locus YLR058C, strain SHM2, stronger effect = lower value 0.973 | locus YLR102C, strain apc9, stronger effect = lower value 0.974 | locus YLR113W, strain HOG1, stronger effect = lower value 0.992 | locus YLR221C, strain rsa3, stronger effect = lower value 1 | locus YLR258W, strain gsy2, stronger effect = lower value 0.994 | locus YLR262C, strain YPT6 (second series), stronger effect = lower value 1.1 | locus YLR262C, strain YPT6, stronger effect = lower value 1.04 | locus YLR268W, strain sec22, stronger effect = lower value 0.999 | locus YLR320W, strain mms22, stronger effect = lower value 1 | locus YLR330W, strain CHS5, stronger effect = lower value 0.993 | locus YLR342W, strain FKS1 (second series), stronger effect = lower value 1.05 | locus YLR342W, strain FKS1, stronger effect = lower value 1.05 | locus YLR357W, strain rsc2, stronger effect = lower value 1 | locus YLR370C, strain arc18, stronger effect = lower value 1.02 | locus YLR371W, strain rom2, stronger effect = lower value 0.978 | locus YLR384C, strain iki3, stronger effect = lower value 1.01 | locus YLR418C, strain cdc73, stronger effect = lower value 0.977 | locus YML016C, strain PPZ1, stronger effect = lower value 1.01 | locus YML032C, strain rad52, stronger effect = lower value 0.964 | locus YML120C, strain ndi1, stronger effect = lower value 0.99 | locus YML124C, strain tub3, stronger effect = lower value 0.98 | locus YMR058W, strain fet3, stronger effect = lower value 0.983 | locus YMR078C, strain ctf18, stronger effect = lower value 0.98 | locus YMR125W, strain sto1, stronger effect = lower value 0.995 | locus YMR129W, stronger effect = lower value 0.997 | locus YMR205C, strain PFK2, stronger effect = lower value 0.997 | locus YMR223W, strain ubp8, stronger effect = lower value 0.994 | locus YMR231W, strain pep5, stronger effect = lower value 0.998 | locus YMR263W, strain SAP30, stronger effect = lower value 0.982 | locus YMR307W, strain GAS1, stronger effect = lower value 1.27 | locus YNL067W, strain RPL9B, stronger effect = lower value 0.974 | locus YNL071W, strain lat1, stronger effect = lower value 1.02 | locus YNL183C, strain NPR1, stronger effect = lower value 0.963 | locus YNL209W, strain ssb2, stronger effect = lower value 1 | locus YNL233W, strain BNI4, stronger effect = lower value 0.99 | locus YNL248C, strain rpa49, stronger effect = lower value 1.01 | locus YNL250W, strain rad50, stronger effect = lower value 0.959 | locus YNL271C, strain bni1, stronger effect = lower value 0.983 | locus YNL298W, strain CLA4, stronger effect = lower value 0.98 | locus YNL307C, strain MCK1, stronger effect = lower value 0.982 | locus YNL322C, strain KRE1 (second series), stronger effect = lower value 0.986 | locus YNL322C, strain KRE1, stronger effect = lower value 1 | locus YNR049C, strain mso1, stronger effect = lower value 1.01 | locus YNR052C, strain pop2, stronger effect = lower value 0.981 | locus YOL012C, strain htz1 0.809 | locus YOL147C, strain pex11, stronger effect = lower value 0.98 | locus YOR001W, strain rrp6, stronger effect = lower value 1.01 | locus YOR061W, strain CKA2, stronger effect = lower value 1 | locus YOR069W, strain VPS5, stronger effect = lower value 0.981 | locus YOR070C, strain gyp1, stronger effect = lower value 1.01 | locus YOR080W, strain dia2, stronger effect = lower value 1.01 | locus YOR083W, strain WHI5, stronger effect = lower value 1 | locus YOR106W, strain vam3, stronger effect = lower value 1.02 | locus YOR136W, strain idh2, stronger effect = lower value 0.983 | locus YOR144C, strain elg1, stronger effect = lower value 0.979 | locus YOR184W, strain ser1, stronger effect = lower value 0.996 | locus YOR231W, strain MKK1, stronger effect = lower value 1 | locus YOR265W, strain rbl2, stronger effect = lower value 0.999 | locus YOR270C, strain vph1, stronger effect = lower value 1.04 | locus YOR290C, strain snf2, stronger effect = lower value 1 | locus YOR316C, strain cot1, stronger effect = lower value 0.959 | locus YPL051W, strain arl3, stronger effect = lower value 0.997 | locus YPL055C, strain LGE1, stronger effect = lower value 1.02 | locus YPL078C, strain atp4, stronger effect = lower value 0.991 | locus YPL106C, strain sse1, stronger effect = lower value 0.995 | locus YPL240C, strain hsp82, stronger effect = lower value 1.01 | locus YPL241C, strain CIN2, stronger effect = lower value 0.989 | locus YPL256C, strain CLN2, stronger effect = lower value 0.983 | locus YPR119W, strain clb2, stronger effect = lower value 0.985 | locus YPR141C, strain kar3, stronger effect = lower value 0.962 | locus YPR163C, strain tif3, stronger effect = lower value 0.954 | locus YPR167C, strain met16, stronger effect = lower value 0.989 | strain wtn01, stronger effect = lower value 0.986
